Source: PubChem (National Center for Advancing Translational Sciences (NCATS))
In the library only some 9.5% were active in any assay of this set; here they are far more common.
RE007 growth inh = less growth of the S. pombe RE007 Vpr strain. S. pombe RE007 Vpr strain, BacTiter-Glo ATP luminescence, 24 h. Potency, µM (doses to about 92.2 µM), for the others: top-dose activity change, negative = less growth, actives largely listed as inhibitors. 0.21% of 360,000 active; active means well fitted falling curve with a large enough effect; inconclusive means small, poorly fitted or top-dose-only effect; inactive means no such curve, though single readings can be large or run the other way; further: potency means the concentration at half of the fitted maximal effect; on the % scale 0 is the no-effect control and ±100 the full control effect; nearly all actives have a fitted effect of over 50% in size
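Fission yeast RE007 carrying one integrated HIV-1 vpr copy, seeded at OD 0.01 in PMG+AL medium with 23 nL pinned compound. Grown 24 h at 30 degrees; viability read by BacTiter-Glo luminescence after 5 min.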
Pf growth 96h = P. falciparum growth inhibition at 96 hours; Potency, µM (top dose mostly 28.7 µM), for the others: at the top dose activity change, negative = inhibition, most hits filed as inhibitors; P. falciparum luciferase reporter growth, 96 h; 6.9% of 320,000 active; active means well fitted inhibition curve with a large enough effect; inconclusive means small, poorly fitted or top-dose-only effect, or another doubt; inactive means no such curve, though single readings can be large or run the other way; further: potency means the concentration at half of the fitted maximal effect; on the % scale 0 is the no-effect control and ±100 the full control effect
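P. falciparum expressing integrated firefly luciferase grown in erythrocytes (2% hematocrit, 0.05% parasitemia final) with compounds for 96 hours at 37 C, 5% CO2. Growth inhibition read as loss of luminescence after adding luciferase detection reagent.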
SARS PLP yeast = inhibitors of SARS-CoV papain-like protease in yeast; S. cerevisiae expressing SARS-CoV PLpro, growth rescue; Potency, µM (top dose mostly 32.9 µM), without a hit: at the top dose activity, positive = growth rescue, most hits filed as activators; 0.19% of 330,000 active; AID 485353; further: potency means the concentration at half of the fitted maximal effect; 0% is about no effect; nearly all actives have a fitted effect of over 55% in size
Pf growth 48h = P. falciparum growth inhibition at 48 hours (one generation) | 5.9% of 310,000 active | P. falciparum luciferase growth in erythrocytes, 48 h | Potency, µM (top dose mostly 28.7 µM), without a hit: at the top dose activity change, negative = inhibition, most hits filed as inhibitors; active means well fitted inhibition curve with a large enough effect; inconclusive means small, poorly fitted or top-dose-only effect, or another doubt; inactive means no such curve, though single readings can be large or run the other way; further: potency means the concentration at half of the fitted maximal effect; on the % scale 0 is the no-effect control and ±100 the full control effect
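Cell-based growth assay: transgenic P. falciparum expressing firefly luciferase, cultured in red cells within RPMI 1640 containing 0.5% w/v Albumax, 24 mM bicarbonate and gentamycin. A drop in luciferase activity indicates inhibition.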
NS1 inh = blocks influenza NS1 protein function. Potency, µM (top dose mostly 46.1 µM), without a hit: at the top dose activity, positive = more growth. 0.4% of 270,000 active. AID 2326; further: potency means the concentration at half of the fitted maximal effect; actives are rising curves; nearly all actives have a fitted effect of over 50% in size
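Read-out: OD600 growth recovery of NS1-expressing budding yeast. Cells grown overnight at 30C in -URA glucose medium, washed, resuspended and diluted 1:100 in 2% galactose assay medium, pH 6.0. Same strain lacking NS1 served as positive control.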
Flu NS1 inh = influenza NS1 function inhibition validation | 1,400 tested, under 10 active | AID 492980 | influenza NS1 function cell assay, 15-point titration | activity change, negative = inhibition, % at 32.9 µM | shares compounds with NS1 inh; further: 0% is about no effect
PR8 titer = reduces influenza A/PR/8/34 replication in MDCK cells | 30% of 95 active | shares compounds with NS1 inh | virus titer (log TCID50), log10 TCID50 at 5 µM | MDCK infected influenza A/PR/8/34, virus titer TCID50; stronger effect = lower value; call rule not given here
Numbers without * were called inactive; ? = inconclusive; . = not tested or not shown; [ ] = remark or other dose. Unless noted, the call rests on the fitted dose curve.

SMILES	RE007 growth inh	Pf growth 96h	SARS PLP yeast	Pf growth 48h	NS1 inh	Flu NS1 inh	others
O=[N+]([O-])c1ccc(N2CCc3ccccc3C2)cc1	-27%	0%	-4%	37%	-74%	.
O=C(Nc1ccc(F)cc1)C(CCc1ccccc1)N1CCN(c2ccncc2)CC1 (stereo not drawn)	-29%	.	.	.	.	.
C#CCOCCOCCOCCNc1nc(N2CCN(C(=O)[C@H](C(C)C)n3cc(CCO)nn3)CC2)nc(N2CCN(C(=O)[C@H]([C@@H](C)CC)n3cc(CCC(=O)O)nn3)CC2)n1	7%	.	.	.	.	.
COc1ccc(CCNC(=O)CC2Nc3ccccc3NC2=O)cc1OC (stereo not drawn)	34%	1.5µM*	5%	?	9%	.
Cc1ccccc1-n1ncc(C(C)NS(=O)(=O)c2sccc2C)c1C (stereo not drawn)	7%	?	7%	?	-2%	.
COc1cccc(S(=O)(=O)N2CCN(Cc3ccc4c(c3)OCO4)CC2)c1	6%	?	12%	14%	-27%	.
O=C(NCc1ccccc1Cl)c1ccc2sc([C@H]3C[C@H](O)[C@@H](CO)O3)nc2c1	-3%	.	.	.	.	.
O=C(CN1C(=O)c2cccnc2Oc2ccc(Cl)cc21)Nc1ccccc1F	7%	7%	2%	?	17%	.
O=C(NCCCc1ccccc1)c1cccc(NC(=O)C2CCCCC2)c1	2%	.	.	.	.	.
CCOc1ccc(C(=O)Cn2cnnc2C#N)cc1	-3%	-21%	1%	-26%	?	6
Cc1cc(-c2ccc(NC(=O)[C@@H]3CCCC[C@@H]3C(=O)O)c(C)c2)ccc1NC(=O)[C@@H]1CCCC[C@@H]1C(=O)O	2%	5%	1%	18%	4µM*	?
CC(C)C[C@H]1CN(CCCC[C@H]2CNC(=O)C(=O)N2CCc2ccccc2)C(=O)C(=O)N1CC1CCCCC1	-6%	.	.	.	.	.
O=C(C1=NN(c2ccccc2)C2C(=O)N(c3ccccc3Cl)C(=O)C12)c1ccccc1 (stereo not drawn)	-13%	?	-9%	1%	5.6µM*	-29	PR8 titer=8
O=C(c1cc(-c2ccncc2)nc2ccccc12)N1CCN(c2ccc(N3CCOCC3)nn2)CC1	6%	?	9%	12µM*	?	-33
CCCCCCC(=O)N(O)C1CC(=O)N(c2ccc(C)cc2)C1=O (stereo not drawn)	0%[3.69 µM]	?	-48%	.	-36%	.
CCS(=O)(=O)Nc1cccc(C2=NN(S(=O)(=O)c3ccc(C)cc3)C(c3cccs3)C2)c1 (stereo not drawn)	24%	0%	-5%	?	13µM*	13
COC(=O)c1cc(=O)n(CCc2ccc(OC)cc2)c(=Nc2ccc(F)c(Cl)c2)s1	21%	114%	0%	.	12%	.
CN(C(=S)NC(=O)c1ccc(Br)o1)c1ccccc1	-4%	36%	-13%	12%	8%	.
CCC(=O)C(C#N)(c1ccc(OC)c(OC)c1)C(C)C (stereo not drawn)	-5%	43%	-1%	22%	.	.
Oc1ccc2ccccc2c1/C=C\c1ccc2c(Br)cc(Br)c(O)c2n1	.	.	.	.	-43%	.
Cc1csc(SC(C)C(=O)NCC2CCCO2)n1 (stereo not drawn)	3%	-5%	10%	10%	.	.
O=C(CCn1c(=O)c2ccccc2n(Cc2cccc([N+](=O)[O-])c2)c1=O)N1CCc2ccccc2C1	17%	2%	-2%	5%	5µM*	9
CCOC(=O)c1ccc(NC(=O)CN2CCN(C(=O)c3ccco3)CC2)cc1	10%	-3%	-1%	9.3µM*	-11%	.
CCOc1ccc(C2=Nc3ccc(Br)cc3C(c3ccc(N4CCOCC4)cc3)=NN2)cc1	11%	?	-5%	10µM*	?	-7
COc1ccc(Br)c(/C=N/NC(=O)COc2ccc(-c3ccccc3)cc2)c1	14%	-18%	.	?	?	-12
SMILES	RE007 growth inh	Pf growth 96h	SARS PLP yeast	Pf growth 48h	NS1 inh	Flu NS1 inh	others
Cc1occc1-c1nnc(SCC(=O)c2c(N)n(Cc3ccccc3)c(=O)n(C)c2=O)n1C	3%[3.69 µM]	183%	12%	?	10µM*	18
COc1ccc(OC)c(/C=N/NC(=O)Cc2nc3ccccc3[nH]2)c1	-2%	-18%	-9%	-12%	2µM*	10
COc1ccc(C(=O)CSc2nnc(-c3ccc(C)cc3)o2)cc1	-23%	0%	-6%	41%	3%	.
COc1cccc2c(N/N=C/c3ccccc3)cc(C)nc12	-18%	-25%	0%	-14%	-40%	.
c1cncc(-c2cn(C[C@H]3CC[C@@H]([C@@H]4CC[C@H](Cn5cc(-c6cccnc6)nn5)O4)O3)nn2)c1	8%	-13%	-4%	6%	-12%	.
CC1(C(=O)Nc2ccc3c(c2)OCO3)CCN1C(=O)C1CCCCC1 (stereo not drawn)	-3%[18.4 µM]	.	.	.	.	.
C[C@H]1C(=O)N(C)CCN1C(=O)c1ccc(OC2CCN(CCc3ccccc3)CC2)cc1	-13%	.	.	.	.	.
COc1ccc(C[C@@H]2c3cc(OC)c(OC)cc3CC[N@+]2(C)CCC(=O)OCCCCCOC(=O)CC[N@@+]2(C)CCc3cc(OC)c(OC)cc3[C@H]2Cc2ccc(OC)c(OC)c2)cc1OC	.	2%[12.8 µM]	.	-5%[12.8 µM]	.	.
CC(=O)Nc1ccc(S(=O)(=O)Oc2ccc(C(=S)N3CCC(O)CC3)cc2)cc1	-3%	-19%	-15%	11%	?	-18
C/C(CC(=O)N(C(C)C)C(C)C)=N\NC(=O)COc1ccc(Br)cc1Br	0%	-7%	-2%	5%	11µM*	?
COC(=O)c1sc(NC(=O)C2CCCO2)c(C(=O)OC)c1C (stereo not drawn)	-15%	?	-7%	?	-38%	.
C[C@H]1CN(CCO)CCN1c1ccccc1	.	.	.	.	-8%	.
Nc1nc(N)nc(CC(=O)O)n1	.	.	.	.	-1%	.
COc1ccc(-c2cc(C)no2)cc1S(=O)(=O)N1CCN(c2cccc(C)c2)C(C)C1 (stereo not drawn)	6%	?	-2%	?	2%	.
CCS(=O)(=O)Nc1cccc(C2=NN(S(=O)(=O)c3ccccc3)C(c3cccs3)C2)c1 (stereo not drawn)	-8%	?	5%	?	10µM*	17
CCNc1nc(NC(C)C)nc(OCC)n1	23%	?	1%	.	-20%	.
O=C(NCCCN1CCCC1=O)c1cccc(NS(=O)(=O)c2ccc(Br)cc2)c1	0%	0%	0%	?	.	.
CC(C)c1nc(NCCN2CCOCC2)c(C#N)c2c1COC(C)(C)C2	-14%	49%	-12%	?	-9%	.
